Screening data as filed in PubChem BioAssay.
ADAM10 inh: inhibitors of human ADAM10; O14672; recombinant ADAM10, EDANS/DABCYL FRET peptide cleavage, 3 h; inhibition, % at 7 µM; 0.62% of 370,000 active;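 active means inhibition above a per-campaign cutoff equal to the mean of compounds falling between control-based bounds plus 3 SD, cut at about 20% in these data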;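 further: 0% = DMSO wells while the 100% control is not disclosed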
KLK7 zymogen act: activators of human kallikrein-7 zymogen | P49862 | purified proKLK7, EDANS-DABCYL substrate fluorescence; 100% is mature enzyme control, 0% vehicle | activation, % at 7 µM | 0.9% of 370,000 active | AID 652039;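 active means activation above the mean of all tested compounds plus 3 SD, computed per campaign excluding outliers beyond control limits, cut at about 13% in these data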
ADAM17 inh: ADAM17 inhibition, QFRET primary screen. 0.83% of 370,000 active. recombinant ADAM17, EDANS/DABCYL FRET peptide cleavage. inhibition, % at 6.95 µM;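 active means inhibition above the mean of compounds lying between control limits plus 3 SD, set per campaign, cut at about 8.5% in these data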;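 further: 0% = DMSO-only wells as the low control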
PLC-gamma1 inh: PLC-gamma1 (human) inhibition, primary screen. AID 720700. purified PLC-gamma1, fluorogenic substrate, fluorescence. P19174. inhibition, % at 12.2 µM. 0.84% of 370,000 active; in the data active means inhibition above about 9.5%
PLC-beta3 inh: PLC-beta3 (human) inhibition, primary screen; Q01970; Purified PLC-beta3, fluorogenic substrate, fluorescence; inhibition, % at 12.2 µM; 0.18% of 370,000 active;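 further: 0% = median of compound wells on plate and 100% = full blocker control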
PLCgamma1 ctr: counter-screen for PLC-beta3 inhibitors: inhibitors of human PLC-gamma1; shares compounds with PLC-gamma1 inh; purified PLC-gamma1, fluorogenic substrate, fluorescence; inhibition, % at 12.3 µM; 3.1% of 3,300 active; AID 743258; in the data active means inhibition above about 9.5%
PLCb3 confirm: human PLC-beta3 inhibition, confirmation | inhibition, % at 12.3 µM | shares compounds with PLC-gamma1 inh | AID 743261 | 1% of 3,300 active | purified PLC-beta3, fluorogenic substrate fluorescence
Active calls of the source: *; i = inactive; . = no result given. Only some compounds are listed: those with a hit (about 2.9% of all), similar ones and a draw of the others. Unless noted, no stated cut-off is given here; in the data, active means inhibition above about 11%; inactive means the rest.

SMILES	ADAM10 inh	KLK7 zymogen act	ADAM17 inh	PLC-gamma1 inh	PLC-beta3 inh	PLCgamma1 ctr	PLCb3 confirm
Cc1ccccc1NS(=O)(=O)c1ccc2c(c1)CCC(=O)N2	-0.2	0.7	4.5	13.5*	4.8	-5.3	-2.9
NC(=O)c1cc(S(=O)(=O)NCCc2ccc(Cl)cc2)cs1	9.8	0.3	8.1	12.0*	-6.2	-6.3	-4.5
COc1ccc2[nH]c3c(=O)n(CCN4CCOCC4)cnc3c2c1	i	7.9	-214.5	-111.6	-152.8	.	.
Clc1ccccc1Cn1ccc2ccc(-c3ccc4ccn(Cc5ccccc5Cl)c4c3)cc21	-29.3	-1.3	-14.1	-52.1	-74.0	.	.
Cc1cc(C(=O)NCC2CCCCC2)ccc1[N+](=O)[O-]	1.0	-0.3	3.6	10.9*	1.2	-5.7	-1.1
COC(=O)NC(NC(=S)Nc1ccc([N+](=O)[O-])cc1)C(Cl)(Cl)Cl (stereo not drawn)	7.8	-0.4	4.6	4.7	11.5*	4.8	7.4
O=C(CSc1nnc(-c2ccncc2)n1-c1ccccc1)Nc1cccc2ccccc12	2.3	0.5	1.8	0.9	3.5	.	.
CC1=NN(c2ccccc2)C(=O)C1	7.8	-0.6	1.1	23.8*	10.2	7.3	7.6
CCCCNC(=O)C1(C)CCCCN1C(=O)c1ccc(F)c(C)c1 (stereo not drawn)	1.8	-0.1	3.9	13.7*	6.4	-3.3	-0.1
CCCCc1ccc(C2C3=C(CC(C)(C)CC3=O)NC3=C2C(=O)c2ccccc23)cc1 (stereo not drawn)	-5.6	0.0	-3.3	0.3	0.8	.	.
CCOC(=O)c1csc(NNC=O)n1	4.4	0.2	0.6	0.8	11.2*	-5.6	-1.4
O=C(NCCCN1CCOCC1)c1ccccc1	0.0	-0.4	6.0	11.9*	5.5	-2.3	2.2
O=C(NCC(=O)N1CCN(c2ccccc2O)CC1)c1ccc(Br)o1	4.4	0.5	0.2	-0.7	0.3	.	.
CCc1c(N)nc(N)nc1Nc1ccccc1Cl	5.0	0.2	6.2	11.2*	11.5*	-20.0	-2.3
O=C(O)COc1cccc2nsnc12	-12.9	-0.1	-2.2	-180.2	-233.7	.	.
CCCCCCc1ccc(-c2ccc(C#N)cc2)cc1	0.3	4.8	0.1	0.6	3.2	.	.
FC(F)Oc1ccc(NC(=S)NCc2ccccc2)cc1Cl	10.4	0.3	5.7	-2.1	-2.8	.	.
O=C(NCCc1ccccc1)C(=O)NN=C1CCCC1	-13.1	0.1	-5.7	9.7*	2.6	-3.0	-1.5
COC(=O)[C@]12C[C@H](CC(=O)NCc3cccc4ccccc34)C(=O)N(Cc3cccc4ccccc34)C1=C[C@H](COCc1ccccc1)O[C@@H]2C	12.5	0.1	4.3	2.1	-3.1	.	.
CCC[C@H]1[C@@H](OC(=O)NCc2ccccc2Cl)CC[C@@]23CCCN2C(=O)CCC[C@@H]13	8.0	.	-0.4	2.1	1.6	.	.
COc1ccc(-c2cccc3[nH]c4c(c23)CCN2C(=O)[C@H]3[C@H](C)ON(C)[C@H]3C[C@@H]42)cc1	i	-36.5	-165.9	i	i	.	.
COc1ccc(CCC[C@H](CCC(=O)N(c2ccccc2)c2ccccc2)CCc2ccccc2)cc1	-4.3	-0.7	0.8	-1.6	-3.1	.	.
Cc1ccc(S(=O)(=O)N2CC3(O)CN(C(=O)OC(C)C)N(C(=O)OC(C)C)CC3(OC(=O)Nc3c(C)noc3C)C2)cc1 (stereo not drawn)	-3.6	0.3	-2.3	-2.6	0.4	.	.
CCOC(=O)Cn1cc(CN2C(C(=O)OC)CN(C3CCCC3)CCS2(=O)=O)nn1 (stereo not drawn)	5.7	-0.7	4.9	8.3	4.2	.	.
CCC(C)Nc1nc2c(c(=O)[nH]c(=O)n2C)n1CCC(C)C (stereo not drawn)	10.0	-1.1	5.4	10.5*	10.8*	0.1	6.7
SMILES	ADAM10 inh	KLK7 zymogen act	ADAM17 inh	PLC-gamma1 inh	PLC-beta3 inh	PLCgamma1 ctr	PLCb3 confirm
CN(CC(=O)Nc1ccc(F)cc1)C(=O)COC(=O)c1ccc(-c2ccccc2)cc1	1.4	0.1	2.7	-0.5	-10.7	.	.
CC(COc1ccc(F)cc1)CN1CCC(C(O)(c2ccccc2)c2ccccc2)CC1 (stereo not drawn)	0.8	-0.1	-2.5	4.1	2.4	.	.
O=C1c2ccccc2C(=O)N1CCCCN(C(=O)c1ccco1)c1ccc(Cl)cc1	4.8	0.1	-2.7	-0.7	-2.4	.	.
COc1ccc(Nc2ccc([N+](=O)[O-])cc2[N+](=O)[O-])cc1	-3.8	-0.1	-3.6	7.2	-4.1	.	.
CC(C)OCCCn1c(=NC(=O)c2ccncc2)c(C#N)cc2c(=O)n3ccccc3nc21	-67.7	-0.8	-15.0	-13.0	-18.3	.	.
Cc1ccccc1S(=O)(=O)N1CCCc2nc(-c3ccc(Br)cc3)ccc21	-0.9	0.2	0.1	3.2	2.4	.	.
CN(C(=O)CSc1nc2ccccc2c(=O)n1C)C1CCS(=O)(=O)C1 (stereo not drawn)	-7.3	-5.6	-3.7	-1.3	1.7	.	.
NS(=O)(=O)c1ccc(N/N=C/c2ccc(O)cc2O)c([N+](=O)[O-])c1	1.3	0.2	-3.6	10.0*	3.2	12.0*	12.8*
COC(=O)c1cccc(NC(=S)NC(C)C)c1	-7.3	0.3	-6.5	0.9	-3.8	.	.
COc1ccc(OCCCC(=O)Nc2ccc(N3CCCCC3)cc2)cc1	0.8	0.2	2.2	10.1*	9.9	-3.1	0.0
CN(C)S(=O)(=O)c1ccc(NC(=O)CN2CCN(C(c3ccccc3)c3ccccc3)CC2)cc1	5.7	-0.3	0.2	10.9*	0.6	-0.7	-0.7
O=C(OCC(=O)C12CC3CC(CC(C3)C1)C2)c1cnccn1	-5.5	-0.1	0.2	12.4*	2.7	1.0	1.3
COc1ccccc1N(CC(O)CN1CCCCC1)S(=O)(=O)c1ccc(C)cc1 (stereo not drawn)	8.4	-0.1	0.3	6.4	-0.6	.	.
Cc1cc(Nc2ccc(Cl)cc2)n(-c2ccccc2)n1	7.1	-0.2	5.0	1.4	2.6	.	.
Cc1ccc(NC(=S)NC2CC3CCC(C2)N3Cc2ccco2)cc1C (stereo not drawn)	7.6	-0.7	4.7	13.4*	5.7	-5.2	-2.0
C[C@H]1[C@@H](OC(=O)N2CCOCC2)CC[C@@]23CCCN2C(=O)CCC[C@@H]13	3.3	.	-0.9	0.0	3.2	.	.
CCCNC(=S)N(Cc1ccccc1)Cc1nc2ccccc2c(=O)[nH]1	-12.2	1.7	-85.0	19.6*	-9.3	-44.0	-33.8
COc1cc(/C=C/C(=O)Nc2ccc(C(C)=O)cc2)cc(OC)c1OC	-24.4	-0.7	-5.2	-37.6	-35.4	.	.
Cc1cc(Nc2cccc(Cl)c2Cl)n2ncnc2n1	6.8	-0.5	3.3	13.2*	-1.4	-7.3	-2.9
